RECQ1 inh – qHTS Assay for Inhibitors of RecQ-Like Dna Helicase 1 (RECQ1); Potency, µM (series often up to 57.3 µM), for inactives: at the highest dose activity, negative = inhibition, actives largely listed as inhibitors; RECQ1 DNA unwinding, red fluorescence kinetic read; 240,000 compounds, 0.54% hits; ATP-dependent DNA helicase Q1 (Homo sapiens), P46063;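 also: plate controls were vehicle for no effect and no enzyme for full effect; nearly all actives have a fitted effect of over 30% in size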
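RECQ1T1 50 nM; forked duplex (20 bp + 30-nt ss tails) 200 nM, ATP 2 mM final; pH 8.0, 2 mM MgCl2, 2.5 ug/ml poly(dI-dC); 15 min compound preincubation; discontinuous kinetic read over 2 h at RT.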
KDM4E inh – qHTS Assay for Inhibitors of Human Jumonji Domain Containing 2E (JMJD2E) | JMJD2E catalytic domain, FDH-coupled NADH fluorescence (FDH is formaldehyde dehydrogenase) | Potency, µM (doses to about 57.1 µM), inactives show at the highest dose activity change, negative = inhibition, actives largely listed as inhibitors | 230,000 compounds, 1.6% hits | AID 2147, 2009; active = well fitted inhibition curve with a large enough effect, not every such curve was filed as active; inconclusive = small, poorly fitted or top-dose-only effect, or another doubt; inactive = no such curve, though single readings can be large or run the other way;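 also: 0% = wells with enzyme and -100% = buffer wells without enzyme; nearly all actives have a fitted effect of over 50% in size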
Target sequence (B2RXH2 1-337 limits assumed): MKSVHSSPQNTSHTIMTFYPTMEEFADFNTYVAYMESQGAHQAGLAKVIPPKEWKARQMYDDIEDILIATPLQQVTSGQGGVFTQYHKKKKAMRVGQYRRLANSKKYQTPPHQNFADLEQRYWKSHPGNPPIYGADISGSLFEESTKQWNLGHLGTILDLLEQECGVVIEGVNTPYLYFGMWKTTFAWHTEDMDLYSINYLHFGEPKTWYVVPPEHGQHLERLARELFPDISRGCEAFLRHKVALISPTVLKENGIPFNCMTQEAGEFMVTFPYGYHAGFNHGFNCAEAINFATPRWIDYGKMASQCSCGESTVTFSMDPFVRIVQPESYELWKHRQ
PKM2 activator – qHTS Assay for Activators of Human Muscle isoform 2 Pyruvate Kinase; purified PKM2, Kinase-Glo ATP luminescence, activation; response scale: 0% is enzyme alone, no compound; 260,000 compounds, 0.34% hits; Pyruvate kinase PKM (Homo sapiens), P14618; Potency, µM (top dose mostly 57.5 µM), for the others: top-dose activation, usual class: activators; also: nearly all actives have a fitted effect of over 55% in size
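ATP formation by purified human PK-M2, quantified via coupled luciferase luminescence after 1 h at room temperature with 0.1 mM ADP and 0.5 mM PEP final.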
APE1 inh – qHTS Assay for Inhibitors of the Human Apurinic/apyrimidinic Endonuclease 1 (APE1); Potency, µM (series often up to 65.8 µM), for inactives: top-dose activity change, negative = inhibition, most hits filed as inhibitors; DNA repair nuclease/redox regulator APEX1 (Homo sapiens), P27695; recombinant APE1, TAMRA/BHQ-2 abasic DNA cleavage fluorescence; 350,000 compounds, 0.35% hits; AID 2517, 2012;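 also: plate controls were vehicle for no effect and reference inhibitor for full effect; nearly all actives have a fitted effect of over 55% in size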
Target sequence (P27695 whole entry, looked up): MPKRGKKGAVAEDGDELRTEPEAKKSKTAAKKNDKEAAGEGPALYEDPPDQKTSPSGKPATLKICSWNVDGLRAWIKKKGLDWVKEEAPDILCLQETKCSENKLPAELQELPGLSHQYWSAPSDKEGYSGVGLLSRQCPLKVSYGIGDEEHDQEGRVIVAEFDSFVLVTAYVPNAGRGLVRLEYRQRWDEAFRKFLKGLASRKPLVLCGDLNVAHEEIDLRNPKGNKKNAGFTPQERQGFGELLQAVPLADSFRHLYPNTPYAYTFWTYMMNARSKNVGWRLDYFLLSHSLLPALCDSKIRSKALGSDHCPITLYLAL
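Enzyme (0.75 nM final) and test compound are incubated 15 min at room temperature before adding 50 nM quenched THF abasic-site duplex. Cleavage dequenches TAMRA, followed at 525/598 nm over three reads one minute apart.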
BLM helicase inh – qHTS Assay for Inhibitors of Bloom's syndrome helicase (BLM); RecQ-like DNA helicase BLM (Homo sapiens), P54132; recombinant BLM DNA unwinding, fluorescence dequenching; Potency, µM (doses to about 56.1 µM), for inactives: at the top dose activity change, negative = inhibition, most hits filed as inhibitors; 350,000 compounds, 0.2% hits; AID 2528, 2010;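 also: plate controls were vehicle for no effect and no enzyme for full effect; nearly all actives have a fitted effect of over 35% in size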
Numbers without * were called inactive; [ ] = another dose, or the depositor's remark. The full list was thinned out, with hits kept by preference. Unless noted, calls follow the shape of the dose curve; as a rule, active = well fitted curve in the direction sought with a large enough effect; inconclusive = small, poorly fitted or top-dose-only effect, or another doubt; inactive = no such curve, though single readings can be large; an effect the other way counts as inactive or inconclusive. Unless noted, % is scaled to controls: 0 for no effect and ±100 for the full control effect; potency is read from the fitted curve at half-maximal effect.

How did CC(=O)OC1C(N2CCCCC2)c2c(ccc(/C=C/C(=O)N3CCCCC3)c2O)OC1(C)C (stereo not drawn) do in these assays?
RECQ1 inh: 5%; KDM4E inh: 7.1µM*; PKM2 activator: 2%; APE1 inh: -6%; BLM helicase inh: -2%

Results for COc1cccc(/C=N/NC(=O)CC2C(=O)NN=C2C)c1O (stereo not drawn) ?
RECQ1 inh: -8%; KDM4E inh: 8.9µM*; PKM2 activator: 1%; APE1 inh: 2%; BLM helicase inh: -2%

Results for Cc1cc([N+](=O)[O-])nn1CC(=O)N/N=C/c1ccccc1O ?
RECQ1 inh: -2%; KDM4E inh: 7.9µM*; PKM2 activator: 2%; APE1 inh: -4%; BLM helicase inh: 0%

What do the screens show for `COc1ccc(Cl)cc1C(=O)NCCc1ccc(S(=O)(=O)NC(=O)NC2CCCCC2)cc1`?
RECQ1 inh: -4%; KDM4E inh: 10%; PKM2 activator: 6%; APE1 inh: -4%; BLM helicase inh: 3%

Results for Cc1c(Cl)cccc1N1CC(C)(C)C1=O ?
RECQ1 inh: 18µM*; KDM4E inh: 5%; PKM2 activator: -2%; APE1 inh: -4%; BLM helicase inh: 0%

How did O=C(COc1ccccc1)N1CCN(S(=O)(=O)c2cccs2)CC1 do in these assays?
RECQ1 inh: -11%; KDM4E inh: -4%; PKM2 activator: 7.9µM*; APE1 inh: -1%; BLM helicase inh: -2%

What do the screens show for `Cc1ccc(Nc2c(-c3ccc(C)o3)nc3ncccn23)cc1`?
RECQ1 inh: -9%; KDM4E inh: -6%; PKM2 activator: inconclusive; APE1 inh: -4%; BLM helicase inh: 2%

What do the screens show for `O=C(NCCN1C(=O)S/C(=C\c2cccs2)C1=O)c1ccc(=O)[nH]c1`?
RECQ1 inh: -8%; KDM4E inh: 4%; PKM2 activator: 4.5µM*; APE1 inh: -1%; BLM helicase inh: -5%

What do the screens show for `C/C(=N\Nc1ccc(C(=O)O)cc1)c1ccc(Br)cc1`?
RECQ1 inh: inactive; KDM4E inh: -6%; PKM2 activator: 1%; APE1 inh: 25µM*; BLM helicase inh: 0%

How did O=C(/C=C/c1ccc2c(c1)OCO2)c1cccs1 do in these assays?
RECQ1 inh: 0%; KDM4E inh: 22µM*; APE1 inh: -1%; BLM helicase inh: -11%

How did Cc1ccc2nc(C)cc(C(=O)OCC(=O)c3ccc(Cl)c([N+](=O)[O-])c3)c2c1 do in these assays?
RECQ1 inh: -2%; KDM4E inh: -11%; PKM2 activator: -3%; APE1 inh: -1%; BLM helicase inh: -7%

What do the screens show for `CC1CCC2C(=O)N3C(CCC(C)C3c3ccc(-c4ccco4)cc3)C(=O)N2C1c1ccc(-c2ccco2)cc1` (stereo not drawn)?
RECQ1 inh: 2.5µM*; APE1 inh: 4µM*; BLM helicase inh: 3.5µM*

How did CCOc1ccccc1N(C)C(=O)c1c2c(nc3ccccc13)C(=O)N(C1CCCCC1)C2 do in these assays?
BLM helicase inh: 1%

How did COc1cc(C/C=C\c2ccccc2)c(OC)cc1O do in these assays?
RECQ1 inh: inconclusive; KDM4E inh: inconclusive; APE1 inh: inconclusive; BLM helicase inh: -1%

Results for O=C(/C=C/c1ccco1)c1ccc(NC(=O)C23CC4CC(CC(C4)C2)C3)cc1 ?
RECQ1 inh: -3%; KDM4E inh: 32µM*; PKM2 activator: 13%; APE1 inh: 0%; BLM helicase inh: inconclusive

Results for CC(=O)C1(C)CC2=C(CCCC2(C)C)CC1C (stereo not drawn) ?
RECQ1 inh: -4%; APE1 inh: 1%

What do the screens show for `c1ccc(-c2noc(CCC3CCCC3)n2)cc1`?
RECQ1 inh: 22%; KDM4E inh: 12%; PKM2 activator: 0%; APE1 inh: 1%; BLM helicase inh: 1%

Results for CCSS(=O)(=O)c1cccc2cccnc12 ?
RECQ1 inh: -2%; KDM4E inh: 3.2µM*; PKM2 activator: 9%; APE1 inh: 3%; BLM helicase inh: 2%

What do the screens show for `O=C(O)/C(=C\c1cccs1)Sc1nnc(-c2ccc(F)cc2)o1`?
RECQ1 inh: -1%; KDM4E inh: 0%; PKM2 activator: 20%; APE1 inh: 3%; BLM helicase inh: 1%

Results for O=C(CN1C(=O)c2ccccc2S1(=O)=O)c1ccc(F)c(F)c1 ?
PKM2 activator: -3%; APE1 inh: 8%; BLM helicase inh: -2%

Results for CC1(C)OC(C(O)(c2cccc3c2oc2ccccc23)c2cccc3c2oc2ccccc23)C(C(O)(c2cccc3c2oc2ccccc23)c2cccc3c2oc2ccccc23)O1 (stereo not drawn) ?
RECQ1 inh: inactive[11.5 µM]; APE1 inh: 12%[12.4 µM]; BLM helicase inh: 5%[12.4 µM]

What do the screens show for `COc1ccc(N=c2ssnc2Cl)cc1`?
RECQ1 inh: inactive; KDM4E inh: 20µM*; PKM2 activator: -46%; APE1 inh: 0%; BLM helicase inh: 3%

Bioassay records deposited in PubChem BioAssay by National Center for Advancing Translational Sciences (NCATS).
